Measured values published in PubChem BioAssay (NCI).
Compounds without any hit were thinned out: in the full panel of roughly 83,000, 20% have a hit.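 Plates (96-well) were seeded with cells, treated with compound at one concentration, and incubated for 48 hours before percent growth was determined.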 Values without a mark were called inactive. The source made the active and inactive calls. Rule for the calls: active = growth percent below 10; inactive = the rest.

Assays:
Assay in all cases: NCI-60 one-dose screen, 48 h (100 = growth as untreated, 0 = no growth, -100 = all killed)
Conditions in all cases: 10 µM unless noted
T-47D breast = system: T-47D breast
BT-549 breast = system: BT-549 breast
MDA-MB-435 melanoma = system: MDA-MB-435 melanoma
SW-620 colon = system: SW-620 colon
MCF7 breast = system: MCF7 breast
HCT-116 colon = system: HCT-116 colon
HCC-2998 colon = system: HCC-2998 colon
KM12 colon = system: KM12 colon

Compound	growth (T-47D breast)	growth (BT-549 breast)	growth (MDA-MB-435 melanoma)	growth (SW-620 colon)	growth (MCF7 breast)	growth (HCT-116 colon)	growth (HCC-2998 colon)	growth (KM12 colon)
O=C(Nc1cccc(Cl)c1)Nc1cccc(Cl)c1	19.4%	96.7%	88.8%	81%	64.3%	42.5%	72.6%	43.6%
Cc1cn(C(C=O)OC(C=O)CO)c(=O)[nH]c1=O (centres undefined)	99.6%	107%	106%	105%	95.1%	103%	119%	103%
Cc1[nH]c(=O)[nH]c(=O)c1CCSSCCc1c(C)[nH]c(=O)[nH]c1=O	96.6%	105%	103%	108%	87.2%	101%	102%	101%
COc1cc(NC(C)CCCN)c2nc(C)ccc2c1Oc1ccc(F)cc1 (centres undefined)	87.4%	70.5%	104%	67%	62.1%	33.9%	21.6%	78.9%
O=C(/C=C/c1ccc([N+](=O)[O-])cc1)c1ccc2c3c(cccc13)CC2	69.1%	84%	97.8%	47.1%	22%	38.6%	79.3%	72.5%
NS(=O)(=O)c1ccc(-n2ncc3c(N/N=C/c4ccccc4)ncnc32)cc1	94.6%	113%	88.4%	94.6%	91%	83.2%	74.7%	102%
COc1cccc(/C=C2\Cc3ccccc3C2=O)c1	100%	103%	96.7%	104%	58.8%	96.3%	105%	95.2%
COC(=O)CC1=C(c2ccc([N+](=O)[O-])cc2)CCC1=O	101%	110%	105%	101%	104%	112%	109%	107%
O=C1/C(=C/c2ccccc2O)C(=S)SN1Cc1ccco1	54.2%	93.5%	56.4%	108%	15.7%	87.1%	108%	69.5%
COc1cccc(N2CCN(CC(=O)N3CCN(c4nnc(-c5ccc(Cl)cc5)c(-c5ccc(Cl)cc5)n4)CC3)CC2)c1	27.2%	88.4%	70.9%	72.3%	41.2%	40.1%	80.6%	56.5%
COc1cnc2c(c1)C(=O)c1c-2n(CCCNC2=NCCS2)c(=O)c2cc(F)ccc12	19.1%	13.4%	41.8%	-22% (active)	3.19% (active)	-75.3% (active)	65.5%	46.7%
O=C(O)CCNS(=O)(=O)c1ccc(-c2ccccc2)cc1	108%	127%	102%	95.4%	106%	108%	111%	117%
Cn1cc(NC(=O)Nc2cc(C(=O)O)n(C)c2)cc1C(=O)O	107%	125%	115%	96.3%	116%	102%	107%	98.6%
[N-]=[N+]=NCc1cccc(/C(O)=C/C(=O)C(=O)O)c1	86.6%	113%	140%	94.9%	98.6%	91.3%	88.5%	97.4%
COC(=O)c1cc2c(/C=C3/NC(=S)NC3=O)coc2n1C	80.3%	72.9%	94.7%	96.6%	81.3%	96.8%	103%	96.5%
NS(=O)(=O)c1ccc(-n2nc(-c3ccc(Br)cc3)ccc2=O)cc1	77% [100 µM]	38.6% [100 µM]	0.0656% [100 µM] (active)	63% [100 µM]	74.8% [100 µM]	34.8% [100 µM]	91.9% [100 µM]	49.6% [100 µM]
COC(=O)[C@H](Cc1cnc[nH]1)NC(=O)[C@@H](NC(=O)Nc1cc(C(F)(F)F)cc(C(F)(F)F)c1)C(C)C	-63.5% [100 µM] (active)	-90.7% [100 µM] (active)	-91.1% [100 µM] (active)	-48.2% [100 µM] (active)	-53.1% [100 µM] (active)	-89.5% [100 µM] (active)	-82.2% [100 µM] (active)	-94.6% [100 µM] (active)
COc1ccc(Cl)cc1Nc1nc(C(F)(F)F)ccc1C(=O)N/N=C/c1c(Cl)cccc1Cl	42.2%	48.6%	62.7%	36.9%	185%	51.4%	63.5%	52.7%
O=C(NN1C(=O)c2cc(C(=O)O)c(C(=O)O)cc2C1=O)c1ccncc1	102%	103%	114%	101%	98.3%	106%	103%	111%
CCN1CC2=C(Nc3nc(SC)[nH]c(=O)c3C2c2cc(OC)c(OC)c(OC)c2)/C(=C/c2cc(OC)c(OC)c(OC)c2)C1 (centres undefined)	97.5%	102%	93.5%	102%	86.2%	92.6%	102%	97.5%
COc1ccccc1NC(=O)c1sc2nc3c(cc2c1N)C(=O)CCC3	87.3%	63.1%	-31.9% (active)	60.2%	59%	75.5%	75.5%	53.4%
CCOC(=O)CCN(c1c(Cl)ssc1=O)C(C)C	112%	95.7%	107%	99.3%	89.7%	93.4%	115%	113%
Cc1ccc(C2=NNC(c3sc(Cl)nc3Cl)C2)cc1 (centres undefined)	56.1%	98%	104%	72.1%	65.9%	74.7%	92.8%	99.5%
C[C@@H]1CN(c2nc3c(cc2F)c(=O)c(C(=O)O)cn3C(C)(C)C)C[C@H](C)N1	95.5%	107%	107%	100%	113%	92.2%	98.1%	98.5%
C[C@H]1O[C@@H](O[C@H]2[C@@H](O)C[C@H](O[C@H]3[C@@H](O)C[C@H](O[C@H]4CC[C@]5(C)C6CC[C@]7(C)[C@@H](C8=CC(=O)OC8)CC[C@]7(O)C6CC[C@@H]5C4)O[C@@H]3C)O[C@@H]2C)C[C@H](O)[C@@H]1O (some centres undefined)	-44.5% (active)	-92.5% (active)	-100% (active)	-100% (active)	-41.2% (active)	-96.7% (active)	-90.8% (active)	-100% (active)
C(=C1c2ccccc2-c2ccccc21)c1ccccn1	63.8%	58.8%	-7.78% (active)	32.7%	38%	43.5%	80.6%	39.6%
Cc1cc(Cl)ccc1Nc1nc(C(F)(F)F)ccc1C(=O)N/N=C/c1ccc(Cl)cc1	-0.161% (active)	-7.4% (active)	37.1%	9.53% (active)	2.27% (active)	-38.8% (active)	-13.3% (active)	6.03% (active)
COc1ccc(C(=O)/C=C/c2ccc(C)cc2)cc1OC	59.3%	89.8%	97.1%	24.7%	35.5%	30.1%	90.1%	20.1%
